Molecules are shown by their SMILES. Results filed as inconclusive are left out. Active and inactive are the calls of the source. Calls follow the shape of the full dose curve.

Among the data in PubChem BioAssay (Tox21) are outcome and activation values, retold here.
% is scaled to controls: 0 for no effect and ±100 for the full control effect.

Progesterone receptor (Homo sapiens), sequence (P06401 whole entry, looked up): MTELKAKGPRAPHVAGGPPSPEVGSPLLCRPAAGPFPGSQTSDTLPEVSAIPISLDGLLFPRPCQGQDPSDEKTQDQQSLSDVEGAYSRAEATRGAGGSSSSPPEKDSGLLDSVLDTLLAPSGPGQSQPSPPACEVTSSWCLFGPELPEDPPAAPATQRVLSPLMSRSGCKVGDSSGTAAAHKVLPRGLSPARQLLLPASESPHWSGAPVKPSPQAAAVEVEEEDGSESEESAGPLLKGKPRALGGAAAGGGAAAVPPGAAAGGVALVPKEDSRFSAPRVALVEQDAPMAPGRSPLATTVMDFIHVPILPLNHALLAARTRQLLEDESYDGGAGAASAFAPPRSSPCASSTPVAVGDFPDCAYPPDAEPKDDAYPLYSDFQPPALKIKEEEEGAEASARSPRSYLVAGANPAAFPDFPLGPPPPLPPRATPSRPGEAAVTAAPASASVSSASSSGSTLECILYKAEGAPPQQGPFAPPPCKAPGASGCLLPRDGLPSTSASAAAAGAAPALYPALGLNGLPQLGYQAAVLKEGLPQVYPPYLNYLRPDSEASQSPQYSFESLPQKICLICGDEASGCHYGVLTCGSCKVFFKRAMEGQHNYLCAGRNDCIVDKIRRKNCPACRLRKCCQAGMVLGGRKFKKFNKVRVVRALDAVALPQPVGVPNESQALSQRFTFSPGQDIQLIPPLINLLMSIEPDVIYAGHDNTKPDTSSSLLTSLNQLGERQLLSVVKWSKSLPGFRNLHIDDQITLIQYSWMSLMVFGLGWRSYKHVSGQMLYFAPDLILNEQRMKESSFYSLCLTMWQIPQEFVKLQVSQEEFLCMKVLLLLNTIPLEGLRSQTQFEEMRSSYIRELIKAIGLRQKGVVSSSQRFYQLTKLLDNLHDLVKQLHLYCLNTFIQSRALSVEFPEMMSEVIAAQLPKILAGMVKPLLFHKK

The test concerns the target Progesterone receptor (Homo sapiens) (UniProt P06401). The test is described as follows: qHTS assay to identify small molecule agonists of the progesterone receptor (PR) signaling pathway (AID 1346784). Also: nearly all actives have a fitted effect of over 30% in size. The following applies: PR-UAS-bla HEK293T, beta-lactamase FRET ratio, 16 h; series mostly up to 92.4 µM. An excerpt:
U.S. Tox21 Program National Center for Advancing Translational Sciences [NCATS] NIH Chemical Genomics Center [NCGC] U.S. Environmental Protection Agency [EPA] National Institutes of Environmental Health Sciences [NIEHS] National Toxicology Program [NTP] U.S. Food and Drug Administration [FDA] […] Endocrine disrupting chemicals (EDCs) and their interactions with steroid hormone receptors like PR causes disruption of normal endocrine function. To identify the compounds that activate PR signaling, a PR-UAS-bla GripTite cell line i.e. PR-UAS-bla HEK 293T (Invitrogen, Carlsbad, CA, USA) containing a beta-lactamase reporter gene under the control of an Upstream Activator Sequence (UAS) was used to screen Tox21 10K compound library.
Tox21 Assay Protocol Summary: PR-UAS-bla HEK 293T cells were dispensed at 3,000 cells/5 uL of assay medium containing 2% charcoal stripped FBS per well into black wall/clear-bottom 1536-well plates using a Multidrop Combi (ThermoFisher Scientific, Waltham, MA) dispenser. After the assay plates were incubated at a 37C and 5% CO2 for 6hr, 23 nL of compounds dissolved in DMSO, positive controls or DMSO only was transferred to the assay plate by a Pintool station (Kalypsys, San Diego, CA). The plates were incubated at 37C and 5% CO2 for 16hr. Then 1 uL of LiveBLAzer B/G FRET substrate was added using a BioRAPTR FRD (Flying Reagent Dispenser, Aurora Discovery, San Diego, CA). After the plates were incubated at room temperature for 2 hours, fluorescence intensity was measured by an Envision plate reader (PerkinElmer, Shelton, CT).
Regarding `ClC(Cl)=C(c1ccc(Cl)cc1)c1ccccc1Cl`, the result was inactive.

With `CN1CSC(=S)N(C)C1`, the outcome was inactive.

On to `Cc1cc(C(C)(C)c2ccc(O)c(C)c2)ccc1O`, for which the result was inactive.

As to `CNC(=O)Oc1cc(C)c(SC)c(C)c1`, the result was inactive.

On to `Cc1ccc2nc3sc(=O)sc3nc2c1`, for which the activation is 0.875% [at 19 µM] (inactive).

On to `N#Cc1cc([N+](=O)[O-])ccc1N`, for which the outcome was inactive.

On to `O=C1C(I)=CC(=C(c2cc(I)c(O)c(I)c2)c2ccccc2C(=O)O)C=C1I`, for which the outcome was inactive.

Regarding `ClC1=C(Cl)[C@]2(Cl)[C@@H]3[C@@H](Cl)[C@H]4O[C@H]4[C@@H]3C1(Cl)C2(Cl)Cl`, the result was inactive.

Take `Clc1ccccc1-c1ccccc1Cl`: the outcome was inactive.

Regarding `O=C(Nc1ccccc1-c1ccc(Cl)cc1)c1cccnc1Cl`, the outcome was inactive.

On to `O=S(=O)(C(Cl)(Cl)Cl)C(Cl)(Cl)Cl`, for which the result was inactive.

Consider `O=[N+]([O-])c1c(Cl)c(Cl)cc(Cl)c1Cl`, for which the outcome was inactive.

For `C[C@]12CC[C@@H](O)C[C@@H]1CC[C@@H]1[C@@H]2CC[C@]2(C)C(=O)CC[C@@H]12`, the outcome was inactive.

For `Oc1c(Cl)ccc(Cl)c1Cl`, the outcome was inactive.

In the case of `CCN(CC)C(=O)Cl`, the result was inactive.

In the case of `CCOC(=O)C(O)(c1ccc(Cl)cc1)c1ccc(Cl)cc1`, the result was inactive.

As to `Oc1c(I)cc(I)cc1I`, the result was inactive.
